# Source: PubChem BioAssay AID2113 (National Center for Advancing Translational Sciences (NCATS), 2009)
# Results filed as inconclusive are left out. Unmarked numbers belong to inactive results. Activity calls are given as the source filed them. Calls come from the whole dose curve; as a rule, active = well fitted curve in either direction with a large enough effect; inconclusive = small, poorly fitted or top-dose-only effect; inactive = no such curve, though single readings can be large or run the other way.
# Biological target: Lysosomal alpha-glucosidase (Homo sapiens) (UniProt P10253)
# Assay: Confirmation of Inhibitors and Activators of Human alpha-Glucosidase From Spleen Homogenate; for activity change, both directions: 0% is about no effect
# Conditions: alpha-glucosidase enzyme activity; series mostly up to 60.5 µM; activity change, both directions: at the top concentration
# Text: NIH Chemical Genomics Center [NCGC]
# NIH Molecular Libraries Probe Production centers Network [MLPCN]
# Assay Submitter (PI): Wei Zheng
# Alpha-glucosidase is responsible for hydrolysis of terminal, non-reducing 1,4-linked alpha-D-glucose residues with release of alpha-D-glucose. It is a lysosomal hydrolase that is required for the degradation of a small percentage (1-3%) of cellular glycogen in human. Deficiency of this enzyme results in glycogen-storage disease type II (GSDII), also referred to as Pompe disease, an autosomal recessive disorder. Structurally normal glycogen is accumulated in lysosomes and cytoplasm in affected patients, primarily in muscle tissues. Excessive glycogen storage within lysosomes may interrupt normal functioning of other organelles and leads to cellular injury. In turn, this leads to enlargement and dysfunction of the entire organ involved (eg, cardiomyopathy and muscle weakness).
# It has reported that the improper folding and trafficking of alpha-glucosidase resultinged from the genetic mutations may account for a significant number of Pomrope patients. […] We optimized this alpha-glucosidase assay in 1536-well plate format for identifying the novel small molecule inhibitors with the structures other than the sugar analogs in order to develop the new pharmacological chaperones. In particular, this assay is directed towards discovering compounds active in a more natural setting, tissue homogenate, that may have been missed by screens of the purified enzyme under more stringent conditions. This assay attempted to confirm hits from the primary screening.
# NCGC Assay Protocol Summary:
# This is a fluorogenic enzyme assay with 4-methylumbelliferyl-alpha-D-glucopyranoside as the substrate and human spleen homogenate containing alpha-glucosidase as the enzyme preparation. Upon hydrolysis of this fluorogenic substrate, the resulting product, 4-methylumbelliferone (which excites at 365 nm and emits at 440 nm) can be detected by a fluorescence plate reader. Data were normalized to the controls for basal activity (without enzyme) and 100% activity (with enzyme). The AC50 values were determined from concentration-response data modeled with the standard Hill equation.
# Assay buffer: 50 mM citric acid (titrated with potassium phosphate to pH 5.0), 0.01% Tween-20 (pH 5.0 is an optimal condition for this enzyme assay)
# 1536-well assay protocol for the alpha-glucosidase from human spleen homogenate:
# (1) Add 2 ul/well spleen homogenate (1 ug)
# (2) Add 23 nL compounds in DMSO solution. The final titration was 0.5 nM to 58 uM.
# (3) Add 2 ul of substrate (1 mM final)
# (4) Incubate at 37 C for 40 min
# (5) Add 2 ul stop solution (1M NaOH and 1M Glycine mixture, pH 10)
# (6) Detect the assay plate in a ViewLux plate reader (PerkinElmer) with Ex=365 nm and Em=440nm.
# Keywords: Alpha-glucosidase, Pompe Disease, pharmacological chaperone, chaperone therapy, high throughput screening, alpha-glucosidase inhibitor, MLSMR, MLSCN, NIH Roadmap, qHTS and NCGC
# Potency is the fitted concentration of half-maximal effect.
SMILES,"activity change, both directions",Potency
CCCN1CNc2c(c(=O)[nH]c(=S)n2-c2ccc(Cl)cc2)C1,-3.54% [at 31.5 µM],–
COc1ccc(C#Cc2cnc(Cl)c3cncnc23)cc1OC,2.33%,–
COc1ccc(CCn2c3c(c(=O)[nH]c2=S)CN(CC(C)C)CN3)cc1OC,–,14.1 µM (active)
CCCN1CNc2c(c(=O)[nH]c(=S)n2CCc2cc(OC)cc(OC)c2)C1,–,11.2 µM (active)
COCCNS(=O)(=O)c1ccc2c(c1)n(C)c(=O)n2C,3.34% [at 31.5 µM],–
CCCN1CNc2c(c(=O)[nH]c(=S)n2CCc2ccc(Cl)cc2Cl)C1,–,22.4 µM (active)
O=S(=O)(c1ccc(Cl)cc1)N1CCN(c2nc(-c3cccs3)nc3ccccc23)CC1,-2.9%,–
COc1ccc(Cc2nnc(NC(=O)CSc3ccc(Cl)cc3)s2)cc1,-3.34%,–
O=C(NN=C1c2ccccc2-c2ccccc21)c1cccc(S(=O)(=O)N2CCOCC2)c1,-2.68%,–
CC1(CCc2ccc3c(c2)OCO3)NC(=O)c2ccccc2N1 (stereo not given),4.52% [at 31.5 µM],–
Nc1ccc(S(=O)(=O)N2CCOCC2)cc1,1.95%,–
O=C1Cc2cc(S(=O)(=O)N3CCN(c4ccc(Br)cc4)CC3)ccc2N1,-14.2% [at 132 µM],–
O=S(=O)(c1ccccc1Br)N1CCOCC1,0.791%,–
C=CCn1c2ccccc2c2nnc(SCC(=O)NC(C(=O)OC)C(C)C)nc21 (stereo not given),5.38% [at 31.5 µM],–
CCCN1CNc2c(c(=O)[nH]c(=S)n2CCc2ccccc2Cl)C1,–,15.8 µM (active)
C/C=C1\COC(C(=O)NCCN2CCOCC2)(C(F)(F)F)C=C1C=C1CCCCC1 (stereo not given),-1.87%,–
Clc1cc2c(cc1/C=C/c1ccc3ccccc3n1)OCO2,5.58%,–
CCCN1CNc2c(c(=O)[nH]c(=O)n2CCc2ccc(OC)c(OC)c2)C1,–,17.8 µM (active)
COC(=O)c1ccc(CSc2cc(C)c3cccc(C)c3n2)o1,4.59% [at 31.5 µM],–
CCCN1CNc2c(c(=O)[nH]c(=S)n2CCc2ccc(C)c(C)c2)C1,–,20 µM (active)

SMILES,"activity change, both directions",Potency
N=c1sccn1CC(=O)Nc1cc(S(=O)(=O)N2CCCC2)ccc1Cl,2.92%,–
CC(C)(C)OC(=O)NCCCC[C@H](NC(=O)c1nc[nH]c1C(=O)NCc1ccccc1)C(=O)OC(C)(C)C,-6.76%,–
O=C(CSc1ncc(C(F)(F)F)cc1Cl)N1CCN(S(=O)(=O)c2ccccc2)CC1,-25.3%,–
Cn1c2c(c(=O)n(C)c1=O)CN(CC1CCCO1)CN2 (stereo not given),6.19% [at 31.5 µM],–
c1csc(-c2nc(NCC3CCCO3)c3ccccc3n2)c1 (stereo not given),2.62% [at 31.5 µM],–
Cc1sc(-c2cc3ccccc3oc2=O)nc1-c1ccc(Cl)cc1,11%,–
O=C(Cc1ncc(C(F)(F)F)cc1Cl)NCCc1ccccc1,0.772% [at 31.5 µM],–
CCCN1CNc2c(c(=O)[nH]c(=S)n2CCc2cccs2)C1,–,35.5 µM (active)
CCCN1CNc2c(c(=O)[nH]c(=S)n2CCc2ccccc2)C1,9.04% [at 31.5 µM],–
COc1ccc(CCN2CNc3c(c(=O)n(C)c(=O)n3C)C2)cc1OC,0.232% [at 31.5 µM],–
CCNc1ccc(C2(O)C(=O)c3ccccc3C2=O)cc1,-0.766%,–
CC1(C)CC(=O)c2cc(C(=O)NC3CCSC3=O)c(=O)n(-c3ccccc3)c2C1 (stereo not given),0.378% [at 31.5 µM],–
CCCN1CNc2c(c(=O)[nH]c(=S)n2CCc2cccc(Cl)c2Cl)C1,–,25.1 µM (active)
C[C@H]1OC(OC2C(O)[C@@H](O)C(OC3C(O)[C@@H](O)C(O)O[C@@H]3CO)O[C@@H]2CO)[C@H](O)C(O)C1N[C@H]1C=C(CO)[C@@H](O)[C@H](O)C1O (stereo not given in full),-89.9% [at 286 µM],–
O=C(O)c1c[nH]c2ccc(S(=O)(=O)N3CCOCC3)cc12,-20.1%,–
Cc1sc(-c2cc3cc(Br)ccc3oc2=O)nc1-c1ccccc1,12.3%,–
N#CCCN1CCN(S(=O)(=O)c2ccc(S(=O)(=O)N3CCOCC3)cc2)CC1,-6.93%,–
N#C/C(=C\c1cc(O)c(O)c(O)c1)C(N)=O,-2.14% [at 31.5 µM],–
O=C1c2ccccc2NC(c2cccnc2)N1c1ccccc1F (stereo not given),8.66% [at 31.5 µM],–
CCCN1CNc2c(c(=O)[nH]c(=S)n2CCc2cc(Cl)ccc2Cl)C1,–,14.1 µM (active)
